Screens as filed in PubChem.
A selection: hits, their analogues and other compounds. The true share with any hit is near 31%.
CYP2C9 act – increases human cytochrome P450 2C9 activity | activation factor at 5 µM | 1.4% of 96,000 active | recombinant CYP2C9, luciferin-H conversion, luminescence; active compounds read high; factor 1 = untreated enzyme, 0 = blocked | P11712 | AID 1024;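 active = activation factor of 2 or more for CYP2C9 at a 5 µM dose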;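 note: 0 = sulfaphenazole-blocked wells and 1 = vehicle-only wells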
PLAP act – activates human placental alkaline phosphatase; P05187; purified PLAP enzyme, luminescent substrate read-out; active compounds read high; activation fold at 20 µM; 1.2% of 96,000 active; in the data active = activation fold above about 2
Target sequence (P05187 whole entry, looked up): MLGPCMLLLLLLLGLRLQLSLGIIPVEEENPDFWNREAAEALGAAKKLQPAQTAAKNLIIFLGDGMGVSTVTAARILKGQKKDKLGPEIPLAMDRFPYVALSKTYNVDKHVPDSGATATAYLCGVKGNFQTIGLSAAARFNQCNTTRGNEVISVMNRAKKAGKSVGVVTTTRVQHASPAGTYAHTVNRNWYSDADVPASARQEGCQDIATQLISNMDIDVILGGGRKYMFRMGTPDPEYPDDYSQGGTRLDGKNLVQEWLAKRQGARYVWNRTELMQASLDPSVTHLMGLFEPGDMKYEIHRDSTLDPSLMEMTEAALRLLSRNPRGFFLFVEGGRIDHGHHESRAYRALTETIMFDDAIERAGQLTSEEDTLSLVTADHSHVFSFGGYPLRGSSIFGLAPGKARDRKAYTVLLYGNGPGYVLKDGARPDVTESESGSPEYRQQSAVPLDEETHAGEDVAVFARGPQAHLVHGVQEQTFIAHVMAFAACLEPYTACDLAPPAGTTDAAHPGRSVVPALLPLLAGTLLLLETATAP
CYP2C19 act – activators of human cytochrome P450 2C19 | AID 1025 | 96,000 tested, under 10 active | recombinant CYP2C19, luciferin-H EGE luminescence; active compounds read high; 0 = fully inhibited enzyme, 1 = untreated enzyme | P33261 | activation factor at 5 µM;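 active = activation factor of at least 2 at 5 µM in the primary screen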;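 note: 0 = wells with 2.5 mM tranylcypromine and 1 = vehicle-only wells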
CYP2C19 inh – blocks human cytochrome P450 2C19 | P33261 | CYP2C19 Supersomes, luciferin-H EGE luminescence, 30 min | inhibition, % at 5 µM | 21% of 96,000 active | AID 778;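 active = CYP2C19 inhibition above a set limit at 5 µM in the primary screen, cut at about 50% in these data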;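 note: plate controls were negative control wells for no effect and 2.5 mM tranylcypromine positive control for full effect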
CYP2C9 inh – inhibitors of human CYP2C9; P11712; CYP2C9 Supersomes, luciferin-H conversion, luminescence; inhibition, % at 5 µM; 20% of 96,000 active; AID 777;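 active = blocking of liver enzyme CYP2C9 beyond about 50% at 5 µM, limit read from the data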
The depositor's hits bear a star.

SMILES	CYP2C9 act	PLAP act	CYP2C19 act	CYP2C19 inh	CYP2C9 inh
COc1ccc(C)cc1S(=O)(=O)N1CCN(S(=O)(=O)c2cc(C)ccc2OC)C(C)C1 (stereo not given)	0	1.4	0	100*	99*
CN(C(=S)Nc1ccccc1F)C1(c2ccccc2Cl)CCCCC1=O (stereo not given)	1	1.2	0.2	82*	3
Cc1csc(NC(=O)C(CC(C)C)NS(=O)(=O)c2ccc3c(c2)oc(=O)n3C)n1 (stereo not given)	0.4	2.3*	0.6	36	55*
CN(C)C(=O)c1cn(N(C)c2ncc(C(F)(F)F)cc2Cl)c(=O)c2ccccc12	0.2	1.4	0.5	53*	80*
NC(=O)CC12CC3CC(C1)CC(CC(N)=O)(C3)C2	0.9	0.8	1	0	8
O=C(NC1CCCCCC1)C1CCCN(S(=O)(=O)c2cccs2)C1 (stereo not given)	0.2	1	1	1	77*
CCc1ccc(-c2nc(CS(=O)CC(=O)NCc3cccnc3)c(C)o2)cc1 (stereo not given)	0.3	1.5	0.8	15	70*
Cc1onc(-c2ccccc2)c1C(=O)n1nnc2ccccc21	0.4	0.9	0.6	37	56*
CC(=O)c1cc2c(cc1NC(=O)CCCC(=O)O)OCO2	1.2	0.9	1.2	-23	-16
CN(C)C(=O)Cn1c(SCC(=O)N2CCCc3ccccc32)nc2ccccc21	1	1	1	3	0
O=C(COC(=O)Cc1ccc(S(=O)(=O)N2CCOCC2)s1)Nc1ccc2c(c1)OCO2	0.8	1.1	0.9	8	21
CC(=O)Nc1nc2ccccc2n1CCOc1ccccc1Cl	0.9	1.2	0.4	60*	13
Cc1ccccc1NC(=O)c1sc(Cl)nc1-c1ccccc1	0.6	1	0.4	61*	44
COC(=O)C(C)N1C(=O)S/C(=C/c2cc(C)n(C(C)C)c2C)C1=O (stereo not given)	0.6	1.3	0.6	38	37
COCc1[nH]nc2c1C(c1sccc1C)C(C#N)=C(N)O2 (stereo not given)	1	1.1	0.7	30	3
O=S(=O)(NC1CC2CCC1C2)c1ccc(Br)s1 (stereo not given)	0.2	0.8	0.4	64*	84*
Nc1nc(NCc2ccccc2)nc(-c2ccccc2)n1	0.2	0.9	0.2	80*	78*
c1csc(-c2nnsc2-c2nc3ccccc3[nH]2)c1	0.7	1.3	0.3	73*	27
Cc1ccc(NC(=O)c2oc3ccccc3c2NC(=O)c2ccc3c(c2)OCO3)cc1	0.5	1.2	1.1	-12	51*
O=C(CSCC(=O)Nc1ccc2ccccc2c1)NCc1ccccc1	1	1.1	0.8	19	-2
COc1ccc(NC(=O)C2C(=O)NC3(C)CC2c2ccccc2O3)cc1 (stereo not given)	0.8	0.9	0.9	13	19
Cc1ccc(N(C(=O)Cn2nnc3ccccc32)C(C(=O)NCc2ccco2)c2ccc(C)o2)cc1 (stereo not given)	0.8	1.5	0.6	39	18
CC1CCCCC1NC(=O)C1CCN(S(=O)(=O)c2cccc3nsnc23)CC1 (stereo not given)	1.8	0.7	1.3	-25	-76
CCCCn1cnc2c([nH]c3ccccc32)c1=O	1	0.8	0.7	32	0
O=C1CCC(=O)N1OCCOc1ccc2c(c1)CCC2	1.3	1.1	1.1	-5	-26
SMILES	CYP2C9 act	PLAP act	CYP2C19 act	CYP2C19 inh	CYP2C9 inh
Clc1ccccc1OCCn1cnc2ccccc21	0.3	1	0.2	80*	69*
COc1ccc(C)cc1S(=O)(=O)N(CC(=O)Nc1cccc([N+](=O)[O-])c1)c1cc(C)cc(C)c1	0.1	0.9	1	-2	93*
Brc1ccc(-c2nnc(SCCC3OCCCO3)o2)cc1	0.9	1.1	0.6	40	13
Cc1ccc(-c2nn(CCC#N)cc2C=C(C#N)C#N)cc1	1.1	1	0.9	9	-14
Cc1ccc(Sc2ccc(NC(=O)c3ccc(S(C)(=O)=O)cc3Cl)cc2)cc1	1.2	0.9	1.1	-12	-18
Cc1cc(C(=O)N(C)CC(=O)Nc2ccccc2C(F)(F)F)c(C)o1	1	1.1	0.6	37	-2
CCOC(=O)Cn1c(=O)oc2cc(S(=O)(=O)NCCC(C)C)ccc21	0.2	1	0.5	47	80*
CC(C)CCN1C(=O)CCC1(C)C(=O)NC1CCCCCCC1 (stereo not given)	0.9	1	0.7	27	13
O=[N+]([O-])c1cc2c(cc1/C=N\NS(=O)(=O)c1ccccc1)OCO2	0.2	1	0.5	46	82*
Cc1cc(NC(=O)C2CCCCC2C(=O)O)no1 (stereo not given)	1.2	1	1.1	-14	-22
Nc1nc(SCC(=O)NCC2CCCO2)n[nH]1 (stereo not given)	0.9	0.9	1.1	-5	7
COC(=O)c1oc2ccc(Br)cc2c1NC(=O)CCCN1C(=O)c2ccccc2C1=O	0.4	1.1	0.6	43	64*
N#CC1=C2SCN(c3ccccc3)CN2C(=O)CC1c1cccs1 (stereo not given)	0.2	1.3	0.5	50*	83*
Cc1ccc(CNc2oc(COc3ccccc3Cl)nc2C#N)cc1	0.4	0.8	0.7	30	61*
Cn1c(C(=O)NCC2CCCO2)cc2c(=O)n3ccccc3nc21 (stereo not given)	0.8	1	0.8	25	22
CCOC(=O)c1ccc(-c2ccc(CO)o2)cc1	0.8	1	0.9	12	24
CC(C)(C)NC(=O)COC(=O)c1cncc(Br)c1	1	1.2	0.9	6	-5
Cc1cccc(NC(=O)CN(C)S(=O)(=O)c2cnc[nH]2)c1	0.1	1	0.1	90*	93*
COc1cc(C(=O)NCc2cn3cccc(C)c3n2)cc(OC)c1OC	0.5	1.2	0.6	40	48
COc1cccc(/C=N/n2cnc3ccccc32)c1OC	0.5	1	0.2	83*	46
CCCn1c(N)c(N2CCCCC2)c(=O)n(CC(=O)Nc2ccccc2C)c1=O	0.5	1.5	0.6	38	53*
Cc1nn(Cc2ccccc2Cl)c2sc(C(=O)OC3CCCC3=O)cc12 (stereo not given)	0.2	1.3	0	98*	84*
CCOc1ccc(N(CC(=O)Nc2cccc(F)c2)S(=O)(=O)c2c(C)noc2C)cc1	0.7	1	0.9	13	28
CN(c1ccc(C(=O)Nc2ccccc2Sc2ccccc2)cc1)S(C)(=O)=O	0.5	1.2	0.7	30	46
O=C(CCN1C(=O)C2C3C=CC(C3)C2C1=O)NCc1cccnc1 (stereo not given)	1.1	1.1	0	98*	-8
O=C1c2ccccc2C(=O)N1CCc1nc2ccccc2c(=O)n1CCCn1ccnc1	0.2	1	0.5	50	80*
